# Screening results as filed in PubChem.
# SIRT5 block: SIRT5 desuccinylase inhibitors, primary screen, biochemical, fluorescence imaging, single point, set 5. hit rate 1.1% among 330,000. NAD-dependent protein deacylase sirtuin-5, mitochondrial (Homo sapiens), Q9NXA8. AID 652115, 2013. inhibition, % at 15 µM. Purified SirT5, succinyl-peptide AMC, trypsin-coupled fluorescence; in the data active = inhibition above about 15%
# Target sequence (Q9NXA8 whole entry, looked up): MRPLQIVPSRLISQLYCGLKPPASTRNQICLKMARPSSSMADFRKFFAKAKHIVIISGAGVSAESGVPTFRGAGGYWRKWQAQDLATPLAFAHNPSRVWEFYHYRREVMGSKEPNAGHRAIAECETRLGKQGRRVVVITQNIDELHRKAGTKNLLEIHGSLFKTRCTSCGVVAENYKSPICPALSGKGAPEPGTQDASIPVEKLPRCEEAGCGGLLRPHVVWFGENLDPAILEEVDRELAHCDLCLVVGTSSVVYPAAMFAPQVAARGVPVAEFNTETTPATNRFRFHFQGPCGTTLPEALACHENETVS
# CDK5 p35 inh: inhibitors of human CDK5/p35 kinase, primary screen, biochemical, single concentration. Cyclin-dependent kinase 5 (Homo sapiens) + Cyclin-dependent kinase 5 activator 1 (Homo …. inhibition, % at 10 µM. Recombinant CDK5/p35, ADP-Glo luminescence, 60 min. hit rate 0.01% among 330,000;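 active = highest replicate inhibition of at least 50% and at least 75% of replicates reaching 50%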;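 note: plate controls were DMSO neutral control for no effect and GW8510 at 10 µM for full effect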
# dFosB act: activators of delta FosB homodimer, primary screen, biochemical, fluorescence polarization, TAMRA-CDK5 oligo, single point; activation, % at 25 µM; hit rate 0.99% among 340,000; Protein FosB (Mus musculus), P13346; purified delta FosB; percent of positive-control signal above neutral wells; AID 493131, 2011;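 active = mean activation above about 17%, with every replicate also reaching it, limit read from the data, passing the limit was not always enough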
# PvdQ acylase: P. aeruginosa PvdQ acylase inhibitors, primary screen, biochemical, fluorescence, plate reader and imaging, single point | purified PvdQ acylase | AID 488965, 2010 | hit rate 0.063% among 340,000 | inhibition, % at 10 µM | PvdQ acylase [Pseudomonas aeruginosa LESB58]; in the data active = inhibition above about 30%, passing the limit was not always enough;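 note: 0% = vehicle neutral wells and 100% = reference inhibitor wells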
# PglD inh: C. jejuni PglD acetyltransferase inhibitors, primary screen, biochemical, DTNB colorimetric, single point; UDP-N-acetylbacillosamine N-acetyltransferase PglD (Campylobacter jejuni); AID 602405, 2012; hit rate 0.098% among 360,000; inhibition, % at 12.5 µM; purified PglD enzyme, DTNB colorimetric CoA detection; in the data active = inhibition above about 16%, passing the limit was not always enough
# FGF22 binding: binders of human FGF22 protein, primary screen, FGF22 synaptogenesis inhibitor project, biophysical, thermal shift, single point | hit rate 1.5% among 340,000 | Fibroblast growth factor 22 (Homo sapiens), Q9HCT0 | activity (Tm shift, normalised), % at 9.99 µM | recombinant FGF22 thermal shift, SYPRO orange fluorescence; percent of sucrose octasulfate shift, DMSO zero;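 active = mean Tm shift, scaled 0 neutral to 100 positive control, at about 1.3% or above, every replicate too, limit read from the data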
# Target sequence (Q9HCT0 whole entry, looked up): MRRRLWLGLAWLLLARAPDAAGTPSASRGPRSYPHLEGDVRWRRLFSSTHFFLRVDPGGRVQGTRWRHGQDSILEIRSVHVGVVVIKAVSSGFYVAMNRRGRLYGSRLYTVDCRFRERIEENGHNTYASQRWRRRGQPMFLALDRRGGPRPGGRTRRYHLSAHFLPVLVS
# An asterisk follows results filed as active; . = no result shown; ! = a repeat was not active. An excerpt weighted towards active compounds, which were near 2.8% of everything screened.
SMILES,SIRT5 block,CDK5 p35 inh,dFosB act,PvdQ acylase,PglD inh,FGF22 binding
Cc1c(CN(C)C)c2c(n1Cc1ccccc1)C(=O)c1ccc(Br)cc1-2,.,-2.3,18.6*,-22.1,8.3,.
CNC(=O)C1=C[C@@H](c2ccc(OC)cc2)C[C@@H](OCCCCO)O1,3.3,.,.,.,-3.0,-0.2
Cc1cc2nc(CSc3ccccc3)cc(=O)n2[nH]1,29.2*,-1.5,-1.5,-0.7,.,0.2
N#Cc1cccn1-c1nccs1,0.2,0.1,2.7,-3.2,.,43.3*
C[C@@H]1CN([C@@H](C)CO)C(=O)c2cc(/C=C/c3ccccc3)cnc2O[C@@H]1CN(C)S(=O)(=O)c1ccc(F)cc1,32.3*!,.,.,.,-2.3,-0.1
FC(F)(F)c1ccc(Cl)c(NC(=S)N/N=C/c2ccccc2Cl)c1,27.6*,.,.,.,-2.8,0.0
CO[C@H]1CN(C)C(=O)c2ccc(NC(=O)C3CCC3)cc2OC[C@H](C)N(Cc2ccncc2)C[C@H]1C,-0.2,.,.,.,-0.8,-0.3
N#Cc1cccc(-c2ccc3c(c2)[C@H]2[C@H](CCN2Cc2ccncc2)[C@@H](CO)N3)c1,-2.4,.,.,.,.,.
COc1ccc(C#Cc2ccc3c(c2)[C@]2(C(=O)N3)[C@H](c3ccc(O)cc3)N3[C@H](c4ccccc4)[C@H](c4ccccc4)OC(=O)[C@H]3[C@@H]2C(=O)NC[C@H](O)c2ccccc2)cc1,5.4,.,.,.,-1.5,0.3
O=C1c2ccccc2C(c2nnnn2Cc2ccccc2)N1Cc1ccc(F)cc1 (configuration not stated),-1.9,.,.,.,.,0.3
Cc1cccc(Nc2nc(N)c([N+](=O)[O-])c(N3CCN(C)CC3)n2)c1,.,6.1,-3.5,11.9,-10.8,.
Nc1c(C=C2C=CC(=O)C=C2)c(=O)nc2sc(CC(=O)N3CCCCC3)nn12,39.8*,.,1.2,1.1,-6.8,-0.5
Cc1ccc(-n2c(=O)c3sccc3n(CC(=O)NCc3ccco3)c2=O)cc1,.,-1.3,-5.4,1.0,-1.2,.
C[C@H]1CN([C@@H](C)CO)C(=O)c2cc(C#Cc3cccnc3)cnc2O[C@@H]1CN(C)C(=O)CN(C)C,-3.2,.,.,.,-1.4,0.0
COc1ccc(CCN(Cc2cc3cc(C)ccc3[nH]c2=O)C(C)=O)cc1OC,-1.9,-1.8,-3.5,-11.9,.,42.2
CC(=O)N(C)C[C@H]1Oc2ncc(C#Cc3ccncc3)cc2C(=O)N([C@@H](C)CO)C[C@@H]1C,1.1,.,.,.,1.0,0.7
COc1ccccc1C(=O)NC(=S)Nc1ccc(NC(=O)c2ccco2)cc1,2.5,-0.1,6.9,-7.5,3.3,1.5*
CO[C@H]1CN(C)C(=O)c2ccc(NC(=O)C3CCCCC3)cc2OC[C@@H](C)NC[C@H]1C,0.5,.,.,.,-0.5,-0.2
CN(C)c1cc(N/N=C\c2ccccc2)nc(N(C)C)n1,-3.1,-4.2,-8.2,-5.9,.,43.0*
O=C(N/N=C/c1ccncc1)c1cc2ccccc2cc1O,8.5,0.4,3.7,-2.3,2.9,0.0
CCCN1[C@H](C(=O)N[C@H](C)c2ccccc2)[C@@H](CO)[C@@H]2Cn3c(cccc3=O)[C@@H]21,2.5,.,.,.,.,.
Nc1nnc(SCC(=O)Nc2ccc(Cl)c(C(=O)O)c2)s1,16.9*,1.1,5.0,3.4,.,0.2
O=C(NCCc1ccccc1)C1c2ccccc2C(=O)N1Cc1cccs1 (configuration not stated),33.5*,-2.2,-0.3,2.6,8.2,0.3
O=C(C1CCCC1)N1CC(=O)N2[C@@H](CO)[C@@H](c3ccc(-c4ccccc4F)cc3)[C@@H]2C1,0.3,.,.,.,.,.
O=C(CCc1n[nH]c(=O)[nH]c1=O)Nc1cccc([N+](=O)[O-])c1,2.7,0.2,-0.9,1.7,.,43.7*
SMILES,SIRT5 block,CDK5 p35 inh,dFosB act,PvdQ acylase,PglD inh,FGF22 binding
O=C(NC1CCCC1)N1CC(=O)N2[C@H](CO)[C@@H](c3ccc(/C=C/c4ccccc4)cc3)[C@H]2C1,2.4,.,.,.,.,.
CCCn1c2ccc(C)cc2c2nnc(SCCN3CCOCC3)nc21,-0.2,-1.6,-29.4,-12.4,13.0,-0.2
Cc1ccc(-c2csc3ncnc(Oc4cccc5ccc(C)nc45)c23)cc1,0.6,0.4,-3.1,-17.4,.,43.9*
Cc1cc(NC(=O)c2cc(-c3ccccn3)nc3ccc(Br)cc23)no1,-1.3,-1.3,57.8*,4.7,6.1,0.0
C[C@@H]1CCCCO[C@@H](CN(C)Cc2ccc3c(c2)OCO3)[C@H](C)CN([C@H](C)CO)C(=O)c2cc(NC(=O)Nc3ccc(F)cc3)ccc2O1,6.2,.,.,.,1.1,-0.6
C[C@H](CO)N1C[C@H](C)[C@@H](CN(C)C(=O)Nc2ccc3c(c2)OCO3)Oc2cc(C3=CCCC3)ccc2S1(=O)=O,19.9*,.,.,.,1.1,-0.6
CCN1CCN(CC(O)COC(c2ccccc2)c2ccccc2)CC1 (configuration not stated),-3.6,-0.4,-1.6,-10.5,0.7,43.9*
COc1cc(Nc2c3ccccc3nc3ccccc23)cc(OC)c1OC,-1.8,0.2,43.9*,-1.9,2.8,0.0
C[C@H]1CN([C@@H](C)CO)C(=O)c2cc(C#CC3CCCCC3)cnc2O[C@H]1CN(C)S(=O)(=O)c1ccc(F)cc1,0.1,.,.,.,-4.2,0.0
Cc1ccc(NC(=O)C2CCN(C(=O)c3ccco3)CC2)cc1C,79.2*,0.3,-4.1,7.4,-6.6,0.3
C[C@H]1CN([C@@H](C)CO)C(=O)c2cccc(NS(C)(=O)=O)c2O[C@@H]1CN(C)C(=O)Nc1cccc2ccccc12,4.0,.,.,.,9.3,.
Cn1c(SCC(=O)Nc2nccs2)nnc1-c1ccc(S(=O)(=O)N2CCCC2)cc1,.,-0.8,-3.2,-17.9,4.6,.
Cc1noc(C)c1NC(=O)N1C[C@@H](O)COC[C@H]2O[C@@H](CC(=O)NCC3CCCCC3)CC[C@@H]21,2.1,.,.,.,2.1,-0.2
O=C(O)c1cccnc1SC1CC(=O)N(CCc2ccccc2)C1=O (configuration not stated),-1.2,-1.0,6.8,-4.9,4.2,-0.1
CO[C@@H]1CN(C)C(=O)c2cc(NC(=O)c3cnccn3)ccc2OC[C@H](C)N(C(=O)C2CC2)C[C@@H]1C,0.4,.,.,.,-0.8,.
Cc1ccc(C(C)C)c(OCC(=O)N/N=C/C2CCCCC2)c1,-1.6,-2.6,-17.0,-8.5,.,43.1*
